# From PubChem BioAssay
# A selection: hits, their analogues and other compounds. The true share with any hit is near 6.2%.
# HT1080NT lethal: kills 2HG-producing HT-1080-NT fibrosarcoma cells; HT-1080-NT fibrosarcoma viability, CellTiter-Glo ATP luminescence, 48 h; Potency, µM (doses to about 46.1 µM), actives largely listed as cytotoxic; 1.6% of 360,000 active; AID 686970;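 also: NT is the 2HG producing partner of a matched IDH1 knockdown line; nearly all actives have a fitted effect of over 55% in size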
#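 Read-out is CellTiter-Glo luminescence after 10 minutes at room temperature, following 48 hours' compound treatment of HT-1080-NT cells (750 cells/well, RPMI, 5% FBS, 37 degrees C).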
# ATXN viability: reduces viability in counter-screen for ATXN expression inhibitors; S2 cells (HEK-293 line with an ATXN2-luciferase reporter) viability, CellTiter-Fluor protease fluorescence, 24 h; Potency, µM (series often up to 56.7 µM), actives largely listed as cytotoxic; 0.49% of 400,000 active; also: nearly all actives have a fitted effect of over 40% in size
# HT1080 IDH1KD tx: HT-1080 IDH1 knockdown cell toxicity (counter line). AID 686971. Potency, µM (titrated, usually from 46.1 µM), usual class: cytotoxic. 2% of 360,000 active. HT-1080 IDH1 knockdown viability, ATP luminescence, 48 h
#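 HT-1080-IDH1KD cells (IDH1 knocked down), 750/well in RPMI with 5% FBS, treated with compound 48 h at 37 degrees C. Viability by CellTiter-Glo luminescence, normalised to DMSO and no-cell wells; concentration-response curves classed.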
# KB-3-1 tox: kills parental KB-3-1 adenocarcinoma cells | Potency, µM (doses to about 46.1 µM), actives largely listed as cytotoxic | 1.4% of 400,000 active | KB-3-1 viability, CellTiter-Glo ATP luminescence, 72 h; also: nearly all actives have a fitted effect of over 60% in size
#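 Cells are dispensed, compounds pinned in, plates held at 37 °C for 72 h, then CellTiter-Glo is added and luminescence read after 10 minutes. Cell line: parental KB-3-1 in phenol-red-free DMEM, 10% FBS.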
# ATXN2 expr inh: inhibitors of ATXN2 expression | Potency, µM (highest dose often 57 µM), actives largely listed as inhibitors | HEK-293 ATXN2-luciferase reporter, luminescence, 24 h | 0.72% of 360,000 active | AID 1745845; also: nearly all actives have a fitted effect of over 55% in size
#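 ATXN2-luciferase reporter cells (luciferase flanked by upstream and downstream ATXN2 gene portions) were treated 24 h at 37 °C with compounds at up to 57 uM. SteadyGlo luminescence gave expression; GF-AFC fluorescence gave viability.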
# KB-V1 cytotox: KB-V1 MDR subline cytotoxicity; KB-V1 MDR cells viability, CellTiter-Glo, 72 h; Potency, µM (doses to about 46.1 µM), actives largely listed as cytotoxic; 3.4% of 400,000 active; AID 1347076; also: nearly all actives have a fitted effect of over 60% in size
#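 Compound-treated KB-V1 multidrug-resistant cells, 72 h, 37 degrees C; viability by CellTiter-Glo. Fitted qHTS curves give the values.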
# Hits are given with their value; n = inactive; u = inconclusive; x = no result given; ! = not active in a repeat; [ ] = another dose, or the depositor's remark. Calls follow the shape of the dose curve; as a rule, active = well fitted curve in the direction sought with a large enough effect; inconclusive = small, poorly fitted or top-dose-only effect, or another doubt; inactive = no such curve, though single readings can be large; an effect the other way counts as inactive or inconclusive.
SMILES,HT1080NT lethal,ATXN viability,HT1080 IDH1KD tx,KB-3-1 tox,ATXN2 expr inh,KB-V1 cytotox
CN(C)c1cc[n+](Cc2c(Cl)cccc2Cl)cc1,n,n,u,7.3µM,n,n
COc1ccc(-c2ccc(NS(=O)(=O)c3ccc(NC(C)=O)cc3)cc2)nn1,x,n,x,n,n,n
Cc1ccc2c(c1)c1c3n2CCN(C(=O)Cn2c(-c4ccccc4)noc2=O)C3CCC1 (stereo not drawn),n,n,n,n,n,4.1µM
Cc1ccc(N/C(N)=N/c2nc(CSc3nnc(C)s3)cc(=O)[nH]2)c(C)c1,2.6µM,u,4.1µM,2.3µM,x,u
CCc1nnc(NC(=O)Cc2ccc(S(=O)(=O)N3CCCCC3)cc2)s1,n,n,n,u,n,n
CCc1ccc(N2C(=O)CS(=O)(=O)C23C(=O)N(Cc2ccccc2F)c2ccccc23)cc1 (stereo not drawn),x,n,x,n,n,n
CC(=O)NC(c1ccc(F)c(F)c1)c1nc(-c2ccncc2)cs1 (stereo not drawn),n,n,n,n,n,n
COc1ccc(Cn2ccc3nc(C)c(C(=O)N4CCN(c5ccc(F)cc5)CC4)cc3c2=O)cc1,x,u,x,n,n,n
O=C(Nc1cccnc1)c1cc(-c2cccc(Br)c2)nc2ccccc12,n,u,n,n,n,10µM
Cc1ccc(C)n1-c1cccc(NC(=O)c2ccccc2)c1,n,n,n,n,n,23µM
Cc1nn2c(COc3ccc(NC(=O)c4ccccc4Cl)cc3)nnc2c2ccccc12,u,n,15µM,u,n,u
COc1ccc(/C=N/NC(=O)c2cccnc2)cc1O,n,n,n,n,n,n
COc1ccc(-c2csc(NC(=O)c3ccc(S(=O)(=O)N4CCc5ccccc5C4)cc3)n2)cc1,n,n,u,u,n,n
CS(=O)(=O)N1CCN(c2ccccc2NC(=O)c2ccc(-c3ccc(Br)cc3)o2)CC1,n,n,u,n,n,2.6µM
FC(F)Oc1ccc(-c2c[n+]3c(n2-c2ccccc2)CCCCC3)cc1,u,n,u,u,x,n
CN(CC(=O)Nc1ccccc1C(F)(F)F)C(=O)COc1ncnc2sccc12,n,n,n,n,n,n
Cc1ccc(NC(=O)c2ccc(OCC3CCCO3)cc2)nc1 (stereo not drawn),n,n,n,n,n,u
Cc1ccc(C(=O)Nc2ccc3c(c2)OCO3)cc1,u,n,n,n,n,u
COc1cc(=O)n2c(c1C(=O)N(C)Cc1nonc1C)CCN(C(=O)c1cccc(C)c1C)CC2,x,n,x,x,x,x
Cc1nc(NCC2CCCO2)nc2c1C(=O)CC(C)(C)C2 (stereo not drawn),n,n,n,n,n,21µM
O=C(Nc1ccc(F)cc1F)N1CCCN(c2ccc([N+](=O)[O-])cn2)CC1,n,n,n,n,n,n
CN(C)c1ncc(S(=O)(=O)c2ccc(Cl)cc2)c(-c2ccc(Cl)cc2Cl)n1,n,n,n,u,n,18µM
CC(Nc1ncnc2sccc12)c1ccccc1 (stereo not drawn),10µM,u,n,u,n,n
CCOC(=O)C1CCN(Cc2nc3ccccc3c(=O)n2-c2ccc(F)cc2)CC1,n,n,n,n,n,4.1µM
CCN(CC)CCNC(=O)c1c(C)n(-c2ccccc2)c2cc(Br)c(OC)cc12,u,u,16µM,u,u,n
SMILES,HT1080NT lethal,ATXN viability,HT1080 IDH1KD tx,KB-3-1 tox,ATXN2 expr inh,KB-V1 cytotox
CN(C)CCCn1c(=S)[nH]c2ccccc2c1=O,n,n,n,n,n,n
COC(=O)c1ccc(-n2nnnc2SCC(=O)N2CCCCC2)cc1,n,n,n,n,n,21µM
COc1ccc(N(C)S(=O)(=O)c2cccc(C(=O)NCc3ccc(C)cc3)c2)cc1,n,n,n,n,n,6.51µM
CC1(C)NC(=S)NC1=S,n,n,n,n,n,n
Cc1c(CCOc2ccc(C(=O)O)cc2)c2cc(Cl)ccc2n1C(c1ccccc1)c1ccccc1,x,x,x,x,n,x
Cc1ccc(NC(=O)CN2CCCN(Cc3cc(C)ccc3C)S2(=O)=O)c(Cl)c1,x,x,x,n,x,n
Cc1cc(S(=O)(=O)Nc2cccc(Cl)c2)c(C)s1,n,n,n,n,n,n
COc1ccc(NC(=O)Cn2c(SCc3c(F)cccc3Cl)nc3ccncc32)cc1OC,x,n,x,n,n,n
COc1ccc(C(=O)NC(=S)N2CCCCC2)cc1,0.562µM,n,0.794µM,n,n,n
CCOC(=O)C1(CCCc2ccccc2)CCN(Cc2cn(CC)nc2C)CC1,u,n,u,21µM,n,n
N#Cc1ccsc1NC(=O)CN(Cc1ccccc1)Cc1ccccc1,n,n,n,u,n,10µM
COc1cc(NC(=O)C(NS(=O)(=O)c2ccc3c(c2)CCCC(=O)N3)C(C)C)cc(OC)c1 (stereo not drawn),x,n,x,n,n,n
CCCCCCSc1cc(-c2nc3cc(C)ccn3c2NCCCC)ccc1OC,26µM,x,23µM,n,u,21µM!
Cn1c(N2CCCCS2(=O)=O)nc(C(=O)NCc2ccc(F)cc2)c(O)c1=O,x,x,x,x,n,x
Cc1ccccc1C(=O)N(C)[C@H]1C[C@H]2c3[nH]c4ccccc4c3CCN2C[C@H]1[C@H](C)O,n,n,n,n,n,n
NC(=O)CC(NC(=O)Cc1ccc(Br)cc1)c1ccc(NC2CCCC2)c([N+](=O)[O-])c1 (stereo not drawn),n,u,n,u,8.9µM,n
CC(C)CNS(=O)(=O)c1ccc(CCC(=O)Nc2cc(Cl)ccc2Oc2ccccc2)cc1,n,n,n,u,n,n
O=c1[nH]c2ccccc2n1CCCSCCCn1c(=O)[nH]c2ccccc21,n,u,n,21µM,n,18µM
Cc1ccc(/C=N/NC(=O)CSc2nc3ccccc3n2C)s1,n,n,n,n,n,14.6µM
O=C(Nc1ccncc1)c1sc2ccccc2c1Cl,n,n,n,n,n,8.2µM
CN(c1ccccc1)S(=O)(=O)c1cccc(C(=O)NC2CCCC2)c1,n,u,n,x,n,x
CCCCn1nc(C(=O)N(C)CC(=O)Nc2ccc(F)c(F)c2F)ccc1=O,n,n,n,n,n,15µM
COc1ccc(CN2C(=O)c3ccccc3C(/C=N\OCc3ccc(C)cc3)C2=O)cc1 (stereo not drawn),n,n,n,21µM,n,u
COc1ccccc1N1CCN(CC(O)COc2cc(OC)c(OC)c(OC)c2)CC1 (stereo not drawn),x,n,x,x,n,x
COc1ccccc1N1CCN(C(=O)/C=C/c2ccc(C)cc2)CC1,n,n,n,n,n,16µM
